Experimental data taken from the supplement of paper PMC11732987, “Enantioselective OTUD7B fragment discovery through chemoproteomics screening and high-throughput optimisation” (Communications Chemistry, 2025).

Assays:
Test in all cases: log2 ratio of Biotin-Ahx-Ub-VS probe labelling (fragment/DMSO); higher = less target engagement (more negative = stronger competition), active = hit call of the paper (q ≤ 0.05, log2 ratio ≤ -1)
Details in all cases: compound concentration: 200 uM; treatment time: 3 h
USP19 = target: T1, USP19 (UniProt O94966)
T1 sequence (whole entry): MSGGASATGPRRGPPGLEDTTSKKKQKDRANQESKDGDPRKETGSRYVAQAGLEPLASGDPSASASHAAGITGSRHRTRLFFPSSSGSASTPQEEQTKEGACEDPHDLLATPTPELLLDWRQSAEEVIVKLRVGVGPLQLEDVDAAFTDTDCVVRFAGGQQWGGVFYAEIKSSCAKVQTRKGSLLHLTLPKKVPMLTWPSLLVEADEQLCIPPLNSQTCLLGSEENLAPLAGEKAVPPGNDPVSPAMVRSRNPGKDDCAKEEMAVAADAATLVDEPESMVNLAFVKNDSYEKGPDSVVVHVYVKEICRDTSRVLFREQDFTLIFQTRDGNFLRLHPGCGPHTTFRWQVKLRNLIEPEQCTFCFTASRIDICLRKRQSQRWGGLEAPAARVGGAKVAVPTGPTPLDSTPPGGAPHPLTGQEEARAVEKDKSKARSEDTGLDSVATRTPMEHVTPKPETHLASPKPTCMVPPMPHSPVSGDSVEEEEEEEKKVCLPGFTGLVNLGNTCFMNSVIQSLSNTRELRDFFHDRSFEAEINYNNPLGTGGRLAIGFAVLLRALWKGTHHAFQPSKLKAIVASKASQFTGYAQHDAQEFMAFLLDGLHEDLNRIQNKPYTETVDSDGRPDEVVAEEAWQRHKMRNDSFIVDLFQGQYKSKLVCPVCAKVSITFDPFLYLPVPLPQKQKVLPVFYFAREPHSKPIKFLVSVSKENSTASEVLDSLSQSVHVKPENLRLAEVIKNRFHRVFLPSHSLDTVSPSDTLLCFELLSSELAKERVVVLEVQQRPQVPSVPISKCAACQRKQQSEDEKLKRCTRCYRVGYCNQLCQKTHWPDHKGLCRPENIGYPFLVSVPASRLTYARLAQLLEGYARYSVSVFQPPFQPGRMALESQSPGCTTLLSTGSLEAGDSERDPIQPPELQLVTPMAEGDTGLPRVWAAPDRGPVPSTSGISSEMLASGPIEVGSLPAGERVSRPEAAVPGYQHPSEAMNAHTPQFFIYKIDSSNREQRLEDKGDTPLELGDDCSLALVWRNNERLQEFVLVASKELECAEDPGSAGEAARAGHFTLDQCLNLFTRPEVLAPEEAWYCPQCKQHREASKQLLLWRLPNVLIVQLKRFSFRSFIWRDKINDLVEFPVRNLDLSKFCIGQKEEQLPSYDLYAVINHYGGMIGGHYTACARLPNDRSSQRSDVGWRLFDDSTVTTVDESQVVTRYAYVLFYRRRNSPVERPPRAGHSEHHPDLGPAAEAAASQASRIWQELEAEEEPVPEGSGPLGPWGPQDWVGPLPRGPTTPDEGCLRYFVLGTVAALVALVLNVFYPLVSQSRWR
Method in brief: (§1)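 Average log2 ratios of fragment over vehicle were obtained by unpaired t-test from global-median-normalised Spectronaut label-free quantities. Proteins with ≥2 unique peptides were included. HEK293T lysate (495 µg per sample) was treated in triplicate with fragment at 200 µM or vehicle for 3 h, then with Biotin-Ahx-Ub-VS at 0.5 µM final for 1 h, and labelled DUBs were NeutrAvidin-enriched and run by diaPASEF LC-MS/MS.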

USP22 = target: T2, USP22 (UniProt Q9UPT9)
T2 sequence (whole entry): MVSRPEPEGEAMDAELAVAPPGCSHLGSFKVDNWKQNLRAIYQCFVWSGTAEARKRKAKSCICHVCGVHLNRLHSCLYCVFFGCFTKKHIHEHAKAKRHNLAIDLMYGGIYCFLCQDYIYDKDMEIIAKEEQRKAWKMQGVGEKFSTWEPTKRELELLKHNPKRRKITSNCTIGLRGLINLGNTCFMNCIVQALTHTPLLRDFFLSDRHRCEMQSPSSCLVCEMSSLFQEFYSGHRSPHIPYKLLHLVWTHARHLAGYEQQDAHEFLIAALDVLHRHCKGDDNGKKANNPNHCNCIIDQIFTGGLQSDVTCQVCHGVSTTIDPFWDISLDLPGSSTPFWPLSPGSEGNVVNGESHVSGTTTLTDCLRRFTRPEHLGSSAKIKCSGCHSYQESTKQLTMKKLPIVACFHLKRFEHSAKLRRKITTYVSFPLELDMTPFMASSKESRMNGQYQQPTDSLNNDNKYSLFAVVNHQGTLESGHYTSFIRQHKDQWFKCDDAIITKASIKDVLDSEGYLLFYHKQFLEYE
Method in brief: as §1

USP24 = USP24 (UniProt Q9UPU5)
Method in brief: as §1

USP25 = target: T3, USP25 (UniProt Q9UHP3)
T3 sequence (whole entry): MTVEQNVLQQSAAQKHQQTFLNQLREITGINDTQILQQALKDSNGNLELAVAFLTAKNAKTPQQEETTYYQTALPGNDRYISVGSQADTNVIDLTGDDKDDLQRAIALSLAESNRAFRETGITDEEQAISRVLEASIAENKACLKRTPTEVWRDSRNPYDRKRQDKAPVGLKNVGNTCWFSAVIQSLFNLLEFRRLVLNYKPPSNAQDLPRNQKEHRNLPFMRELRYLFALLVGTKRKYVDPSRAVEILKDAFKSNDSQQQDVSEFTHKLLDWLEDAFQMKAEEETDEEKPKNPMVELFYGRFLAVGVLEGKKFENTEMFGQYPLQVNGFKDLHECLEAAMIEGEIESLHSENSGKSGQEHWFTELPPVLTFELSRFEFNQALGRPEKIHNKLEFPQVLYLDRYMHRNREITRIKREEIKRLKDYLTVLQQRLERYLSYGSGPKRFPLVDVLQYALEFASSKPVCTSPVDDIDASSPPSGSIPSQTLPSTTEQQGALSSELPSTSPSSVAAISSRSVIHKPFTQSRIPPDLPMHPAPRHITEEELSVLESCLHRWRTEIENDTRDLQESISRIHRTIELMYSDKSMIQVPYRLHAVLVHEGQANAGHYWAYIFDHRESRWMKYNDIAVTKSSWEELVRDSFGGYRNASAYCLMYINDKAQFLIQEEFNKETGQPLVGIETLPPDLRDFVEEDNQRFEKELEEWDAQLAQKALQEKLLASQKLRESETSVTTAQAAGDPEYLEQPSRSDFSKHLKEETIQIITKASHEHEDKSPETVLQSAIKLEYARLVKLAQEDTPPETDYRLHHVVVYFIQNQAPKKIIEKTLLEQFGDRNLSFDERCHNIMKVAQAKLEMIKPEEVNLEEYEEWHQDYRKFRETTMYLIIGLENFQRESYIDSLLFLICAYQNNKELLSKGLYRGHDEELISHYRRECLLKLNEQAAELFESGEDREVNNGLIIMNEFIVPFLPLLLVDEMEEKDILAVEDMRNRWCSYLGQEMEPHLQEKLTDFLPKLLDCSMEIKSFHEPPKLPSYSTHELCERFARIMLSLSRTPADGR
Method in brief: as §1

USP28 = target: T4, USP28 (UniProt Q96RU2)
T4 sequence (whole entry): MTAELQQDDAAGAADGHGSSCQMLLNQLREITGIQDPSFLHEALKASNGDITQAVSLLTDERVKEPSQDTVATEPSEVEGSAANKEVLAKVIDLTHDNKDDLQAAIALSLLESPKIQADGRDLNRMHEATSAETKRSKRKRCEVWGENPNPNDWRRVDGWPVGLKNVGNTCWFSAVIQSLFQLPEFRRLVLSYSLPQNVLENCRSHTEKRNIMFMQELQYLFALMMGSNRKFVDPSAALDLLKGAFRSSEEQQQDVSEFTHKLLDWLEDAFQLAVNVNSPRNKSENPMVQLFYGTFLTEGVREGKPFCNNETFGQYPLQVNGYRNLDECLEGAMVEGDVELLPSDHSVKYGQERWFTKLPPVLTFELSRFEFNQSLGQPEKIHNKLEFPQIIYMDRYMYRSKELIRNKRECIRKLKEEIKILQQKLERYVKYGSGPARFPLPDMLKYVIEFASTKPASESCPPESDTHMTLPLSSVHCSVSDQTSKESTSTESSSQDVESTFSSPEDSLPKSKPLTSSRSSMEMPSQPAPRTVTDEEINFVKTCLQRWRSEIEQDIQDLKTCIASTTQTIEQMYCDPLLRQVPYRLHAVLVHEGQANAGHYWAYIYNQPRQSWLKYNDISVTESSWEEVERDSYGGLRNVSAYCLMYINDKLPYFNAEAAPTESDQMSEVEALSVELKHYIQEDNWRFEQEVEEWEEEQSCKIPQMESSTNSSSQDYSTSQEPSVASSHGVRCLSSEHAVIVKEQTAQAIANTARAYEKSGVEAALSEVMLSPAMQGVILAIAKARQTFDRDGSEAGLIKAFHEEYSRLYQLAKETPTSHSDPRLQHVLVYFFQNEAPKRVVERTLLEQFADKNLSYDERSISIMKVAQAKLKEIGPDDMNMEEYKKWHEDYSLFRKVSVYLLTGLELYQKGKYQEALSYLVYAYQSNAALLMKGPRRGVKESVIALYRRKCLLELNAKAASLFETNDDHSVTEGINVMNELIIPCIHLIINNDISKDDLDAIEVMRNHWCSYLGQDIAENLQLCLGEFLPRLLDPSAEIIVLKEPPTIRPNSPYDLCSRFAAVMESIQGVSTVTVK
Method in brief: as §1

Measured: log2 ratio of Biotin-Ahx-Ub-VS probe labelling

Sequence of USP24 (Q9UPU5 whole entry): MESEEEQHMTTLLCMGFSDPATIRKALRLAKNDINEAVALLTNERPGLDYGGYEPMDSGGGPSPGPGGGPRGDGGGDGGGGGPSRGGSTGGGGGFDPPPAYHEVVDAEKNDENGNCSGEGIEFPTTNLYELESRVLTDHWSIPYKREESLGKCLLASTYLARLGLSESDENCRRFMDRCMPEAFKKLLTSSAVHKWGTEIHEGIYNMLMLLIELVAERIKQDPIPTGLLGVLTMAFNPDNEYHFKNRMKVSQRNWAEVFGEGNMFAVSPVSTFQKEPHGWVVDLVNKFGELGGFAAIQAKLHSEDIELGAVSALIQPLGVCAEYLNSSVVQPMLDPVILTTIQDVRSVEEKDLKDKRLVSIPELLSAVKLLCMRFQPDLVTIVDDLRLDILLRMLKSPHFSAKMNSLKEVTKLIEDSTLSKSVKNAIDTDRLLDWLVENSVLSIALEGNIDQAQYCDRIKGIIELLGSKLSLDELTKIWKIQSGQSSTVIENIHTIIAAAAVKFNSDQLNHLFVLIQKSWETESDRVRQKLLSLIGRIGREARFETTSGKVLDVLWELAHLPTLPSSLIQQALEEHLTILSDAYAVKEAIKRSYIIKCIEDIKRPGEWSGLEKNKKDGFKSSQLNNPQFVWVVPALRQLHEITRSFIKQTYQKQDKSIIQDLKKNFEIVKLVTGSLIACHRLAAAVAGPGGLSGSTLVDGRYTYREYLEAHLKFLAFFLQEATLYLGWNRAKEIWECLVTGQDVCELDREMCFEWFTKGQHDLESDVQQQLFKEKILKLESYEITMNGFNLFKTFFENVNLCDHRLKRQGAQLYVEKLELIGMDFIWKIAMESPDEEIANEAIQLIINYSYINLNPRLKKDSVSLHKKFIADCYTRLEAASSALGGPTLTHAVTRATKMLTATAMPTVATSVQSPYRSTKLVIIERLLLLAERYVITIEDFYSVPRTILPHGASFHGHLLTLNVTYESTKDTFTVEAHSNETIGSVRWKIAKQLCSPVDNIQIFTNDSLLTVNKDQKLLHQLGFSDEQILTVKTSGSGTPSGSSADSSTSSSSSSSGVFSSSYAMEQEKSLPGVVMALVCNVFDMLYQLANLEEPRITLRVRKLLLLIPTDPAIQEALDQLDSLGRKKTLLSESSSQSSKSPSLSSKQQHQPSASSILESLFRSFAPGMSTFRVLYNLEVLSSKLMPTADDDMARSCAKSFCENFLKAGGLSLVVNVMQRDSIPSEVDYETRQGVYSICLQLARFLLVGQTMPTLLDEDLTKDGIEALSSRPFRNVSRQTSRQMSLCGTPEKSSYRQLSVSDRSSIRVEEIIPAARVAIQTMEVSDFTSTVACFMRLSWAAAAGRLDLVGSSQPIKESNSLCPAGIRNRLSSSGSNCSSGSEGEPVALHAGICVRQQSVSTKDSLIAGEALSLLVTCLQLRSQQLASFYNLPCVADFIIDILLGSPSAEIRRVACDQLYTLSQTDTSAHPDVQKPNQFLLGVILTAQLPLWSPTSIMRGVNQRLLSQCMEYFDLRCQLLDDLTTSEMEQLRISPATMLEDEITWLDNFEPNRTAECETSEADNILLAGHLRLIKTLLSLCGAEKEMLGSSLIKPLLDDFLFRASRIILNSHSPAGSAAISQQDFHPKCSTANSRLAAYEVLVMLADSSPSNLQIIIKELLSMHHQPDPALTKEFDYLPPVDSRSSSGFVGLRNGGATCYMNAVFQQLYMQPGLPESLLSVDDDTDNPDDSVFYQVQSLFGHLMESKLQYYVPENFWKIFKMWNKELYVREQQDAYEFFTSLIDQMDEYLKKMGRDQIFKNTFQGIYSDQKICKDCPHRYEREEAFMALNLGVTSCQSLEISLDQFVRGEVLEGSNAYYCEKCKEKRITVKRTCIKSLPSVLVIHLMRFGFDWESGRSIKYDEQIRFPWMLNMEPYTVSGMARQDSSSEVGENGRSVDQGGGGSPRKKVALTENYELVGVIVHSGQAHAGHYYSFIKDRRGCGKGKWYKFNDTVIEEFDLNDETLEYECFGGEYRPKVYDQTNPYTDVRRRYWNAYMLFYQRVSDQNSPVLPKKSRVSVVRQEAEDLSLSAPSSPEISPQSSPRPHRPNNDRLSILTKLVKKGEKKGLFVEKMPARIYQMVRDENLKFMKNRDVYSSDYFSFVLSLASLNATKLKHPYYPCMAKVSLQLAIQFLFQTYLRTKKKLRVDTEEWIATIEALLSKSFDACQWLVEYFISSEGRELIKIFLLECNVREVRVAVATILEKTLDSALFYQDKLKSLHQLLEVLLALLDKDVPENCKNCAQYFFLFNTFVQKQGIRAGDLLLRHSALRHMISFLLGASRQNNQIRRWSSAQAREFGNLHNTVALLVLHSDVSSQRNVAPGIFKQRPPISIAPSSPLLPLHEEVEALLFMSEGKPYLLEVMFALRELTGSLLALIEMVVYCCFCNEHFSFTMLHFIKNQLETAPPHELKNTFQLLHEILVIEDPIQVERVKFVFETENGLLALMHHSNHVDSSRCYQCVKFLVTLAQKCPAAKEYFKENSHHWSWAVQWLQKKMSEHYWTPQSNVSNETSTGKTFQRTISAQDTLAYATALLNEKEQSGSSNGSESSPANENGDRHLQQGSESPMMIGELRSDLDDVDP

CC(c1ccccc1)N(C)C(=O)CCl (stereo not given)
inactive: USP19 -0.444 | USP22 0.102 | USP24 -0.45 | USP25 -0.472 | USP28 -0.526
